KinaseGlo FLuc: Counterscreen for Luciferase (Kinase-Glo TM) Inhibition; Kinase-Glo luciferase, ATP luminescence, 8 min; Potency, µM (top dose mostly 38.3 µM), without a hit: at the highest dose activity change, negative = inhibition, hits mostly inhibitors; 200,000 tested, 0.28% active; AID 1379, 2008; note: % is set by controls: 0 for no effect and ±100 for the full control effect; nearly all actives have a fitted effect of over 60% in size
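Kinase-Glo luciferase light output from ATP and luciferin was measured with 10 uM ATP, within the enzyme's linear range. Buffer: 50 mM imidazole pH 7.2, 50 mM KCl, 7 mM MgCl2, 0.01% Tween 20, 0.05% BSA; luminescence read after 8 min at ambient temperature.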
NPC1 promoter act: qHTS Assay for NPC1 Promoter Activators. Huh7 NPC1 promoter luciferase reporter, 24 h. Potency, µM (highest dose often 9.22 µM), inactives show at the highest dose activation, most hits filed as activators. AID 485313, 2010. 320,000 tested, 2.4% active; note: % of control where 0% means no effect; nearly all actives have a fitted effect of over 60% in size
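Stable NPC1-promoter luciferase Huh7 line; cpd (DMSO) 24 h, 37 °C, 5% CO2; Amplite luciferase reagent 10 min RT; luminescence readout. qHTS format.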
Rab9 prom act: qHTS Assay for Rab9 Promoter Activators. Potency, µM (series often up to 9.22 µM), without a hit: top-dose activation, negative = inhibition, most hits filed as activators. AID 485297, 2010. Huh7 Rab9 promoter-luciferase reporter, luminescence, 24 h. 320,000 tested, 2.8% active; note: % of control where 0% means no effect; nearly all actives have a fitted effect of over 60% in size
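Promoter activation is measured as luciferase luminescence in Huh7 cells stably transfected with a Rab9 promoter–luciferase construct, following 24 h compound exposure at 37 °C and 10 min reagent incubation at ambient temperature.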
ELG1 genotox: qHTS screen for small molecules that induce genotoxicity in human embryonic kidney (HEK293T) cells expressing luciferase-tagged ELG1 | Potency, µM (series often up to 46 µM), without a hit: top-dose activity change, positive = activation, most hits filed as activators | 330,000 tested, 1.3% active | HEK293T ELG1-luciferase reporter, luminescence, 16 h | AID 504466, 2011; note: % of control where 0% means no effect; nearly all actives have a fitted effect of over 60% in size
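HEK293T cells expressing luciferase-tagged ELG1 were treated with compound or DMSO for 16 hr at 37°C. Luciferase activity was then read after 30 min with ONE-Glo at room temperature; rising signal flags genetic stress.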
FLuc modulator: qHTS profiling assay for firefly luciferase inhibitor/activator using purifed enzyme and Km concentrations of substrates (counterscreen for miR-21 project). Luciferin 4-monooxygenase (Photinus pyralis), P08659. purified FLuc, Km substrates, luminescence inhibition. Potency, µM (top dose mostly 57.5 µM), for inactives: at the highest dose activity change, negative = inhibition, actives largely listed as inhibitors. 360,000 tested, 6.9% active;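 note: plate controls were vehicle for no effect and reference inhibitor for full effect; nearly all actives have a fitted effect of over 55% in size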
Target sequence (P08659 whole entry, looked up): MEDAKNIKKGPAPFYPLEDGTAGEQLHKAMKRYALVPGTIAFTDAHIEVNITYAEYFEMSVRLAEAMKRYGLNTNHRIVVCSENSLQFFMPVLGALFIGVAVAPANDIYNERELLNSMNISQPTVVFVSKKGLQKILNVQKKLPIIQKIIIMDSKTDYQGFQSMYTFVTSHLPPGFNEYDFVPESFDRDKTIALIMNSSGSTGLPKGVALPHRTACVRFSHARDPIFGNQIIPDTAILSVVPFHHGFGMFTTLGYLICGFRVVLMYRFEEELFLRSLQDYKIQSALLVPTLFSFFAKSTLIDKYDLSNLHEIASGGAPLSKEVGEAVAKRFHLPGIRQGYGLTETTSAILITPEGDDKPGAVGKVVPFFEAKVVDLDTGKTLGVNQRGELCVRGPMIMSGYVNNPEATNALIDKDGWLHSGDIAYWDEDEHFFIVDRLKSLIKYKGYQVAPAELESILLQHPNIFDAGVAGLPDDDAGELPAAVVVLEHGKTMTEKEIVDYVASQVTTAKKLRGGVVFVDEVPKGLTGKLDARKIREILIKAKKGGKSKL
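Purified P. pyralis luciferase (10nM final) with 10uM D-luciferin and 10uM ATP (Km levels) in 50mM Tris acetate pH 7.5, 10mM Mg acetate, 0.01% Tween-20, 0.05% BSA; qHTS 6-point titration, ~60 µM downward; luminescence read.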
SMN2 splice enh: qHTS Assay for Enhancers of SMN2 Splice Variant Expression | Potency, µM (titrated, usually from 46.1 µM), for inactives: at the top dose activity change, positive = activation, hits mostly activators | 210,000 tested, 2.8% active | HEK293 SMN2-luciferase splicing reporter, luminescence, 30-36 h; note: % of control where 0% means no effect; nearly all actives have a fitted effect of over 55% in size
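HEK293 cells carry an SMN2 minigene-luciferase reporter in which exon 7 inclusion puts luciferase in frame. Cells were seeded at 2000 cells/well, attached for 10-12 hours, then exposed to compounds for 30-36 hours at 37C before ONE-Glo luminescence.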
* hit, by the source's call; ? = inconclusive; nt = not tested or not shown; [ ] = dose if it differs, or a comment. Most compounds without a hit are left out; they make up all but 7.3% or so of the library. Calls come from the whole dose curve; as a rule, active = well fitted curve in the direction sought with a large enough effect; inconclusive = small, poorly fitted or top-dose-only effect, or another doubt; inactive = no such curve, though single readings can be large; an effect the other way counts as inactive or inconclusive. Potency is the fitted concentration of half-maximal effect.

SMILES	KinaseGlo FLuc	NPC1 promoter act	Rab9 prom act	ELG1 genotox	FLuc modulator	SMN2 splice enh
Cc1cc2nc(-c3ccc(SCC(=O)Nc4nccs4)nc3)[nH]c2cc1C	-10.4%	3.55µM*	2.51µM*	?	?	?
Cc1nn(Cc2ccc(F)cc2)c(C)c1NC(=O)C1c2ccccc2Oc2ccccc21	0.9%	-2.4%	0.0%	-1.3%	4.8%	8.2%
Cc1nc2ccc(NC(=O)c3ccccc3)cc2s1	-2.3%	2.82µM*	2.82µM*	?	19µM*	22.4µM*
Cc1cc2nc(CSc3ccc(Cl)cc3)cc(=O)n2[nH]1	1.6%	-2.0%	-3.2%	-5.7%	16.9µM*	11.8%
CNC(=O)NC(=O)CN1C(=O)NC2(CCOc3ccccc32)C1=O (stereo unspecified)	nt	5.4%	1.7%	-12.1%	3.2%	nt
Cc1cc2nc(-c3ccc(SCC(=O)Nc4ccc(S(=O)(=O)N5CCCC5)cc4)nc3)[nH]c2cc1C	-20.8%	2.51µM*	2µM*	?	0.301µM*	12.6µM*
CC(C)(C)C(=O)Nc1ccc(-c2cn3ccsc3n2)cc1	?	0.282µM*	0.126µM*	?	0.536µM*	?
Cc1ccc(C)c(Nc2nn3c(=O)c4cc5c(cc4nc3s2)OCO5)c1	nt	nt	nt	nt	?	15.7%
N=c1c2c3c(sc2ncn1Cc1ccco1)CCCCC3	1.8%	6.0%	-2.1%	-0.2%	?	-13.9%
COc1cccc(-c2ccc(SCC(=O)NC3CCCCC3)nn2)c1	nt	-0.3%	12.0%	-2.7%	15.1µM*	nt
COc1ccccc1C(=O)N=c1sc2c(C)ccc(OC)c2n1C	nt	?	26.4%	?	15.1µM*	nt
Nc1nc2sc3c(c2c(=O)s1)CCCC3	-1.1%	29.2%	?	16.4µM*	10.7µM*	?
COc1ccc(NC(=O)Nc2cccnc2)cc1	-25.1%	23.5%	25.1%	22.7%	16.9µM*	24.0%
Cc1cc(C(=O)N/N=C/c2cccnc2)c2ccccc2n1	nt	-6.4%	0.0%	-1.7%	-3.0%	nt
CN(CC(=O)NCCN1CCOCC1)S(=O)(=O)c1ccc(Cl)cc1	nt	nt	nt	2.6%	nt	nt
CCOc1ccc(NC(=O)Cn2nc(C(N)=O)c3ccccc3c2=O)cc1S(=O)(=O)N1CCCC1	nt	1.1%	0.6%	-0.6%	-4.0%	nt
O=C(C1CCN(S(=O)(=O)c2cccc3cccnc23)CC1)N1CCCC1	0.4%	4.5%	-12.1%	-5.3%	-0.9%	7.1%
COc1cccc(CNC(=O)c2ccncc2)c1	nt	3.7%	0.3%	-4.9%	16.9µM*	nt
COc1ccc(-n2c(C)cc(/C=C(\C#N)C(=O)NCc3ccco3)c2C)cc1	4.4%	8.0%	0.2%	-0.1%	12µM*	-7.4%
CC(=O)NC(=S)Nc1ccc2oc(-c3cc(F)c(F)cc3Cl)nc2c1	-0.1%	?	0.501µM*	4.61µM*	-19.3%	5.01µM*
COc1cccc2cc(C(=O)Nc3ccccc3C)/c(=N/O)oc12	nt	?	17.4%[1.84 µM]	?	6.75µM*	nt
N#C/C(=C\c1cccs1)C(=O)Nc1ccccn1	nt	2.24µM*	1.58µM*	?	3.38µM*	nt
O=C(Cc1ccccc1)N/N=C/C=C/c1ccccc1[N+](=O)[O-]	nt	?	?	14.1%	-1.4%	nt
CCOc1ccc2nc(N3CCCC(C(=O)Nc4cc(Cl)c(OC)cc4OC)C3)sc2c1 (stereo unspecified)	nt	nt	nt	nt	2.69µM*	?
O=C(N1CCN(Cc2ccccc2)CC1)C(Cl)(Cl)Cl	2.5%	-4.3%	-3.4%	-0.2%	6.3%	-6.9%
SMILES	KinaseGlo FLuc	NPC1 promoter act	Rab9 prom act	ELG1 genotox	FLuc modulator	SMN2 splice enh
C=CCc1cccc(/C=N/NC(=O)c2ccc3nc[nH]c3c2)c1O	nt	-42.2%	-49.5%	?	16.9µM*	nt
c1ccc(C2CC(c3cccs3)Nc3nnnn32)cc1 (stereo unspecified)	3.2%	-2.2%	0.7%	-1.2%	-2.6%	24.7%
COc1ccc(-c2cc(C(=O)Nc3ccccc3O)c3ccccc3n2)cc1OC	-3.8%	-5.9%	-1.8%	-11.0%	?	-40.9%
Cc1cccc(C)c1NC(=O)C1(N(Cc2ccco2)C(=O)CC2NC(=O)NC2=O)CCCC1 (stereo unspecified)	-0.8%	1.9%	0.5%	0.9%	1.3%	-6.0%
CCOc1ccc(NC(=O)c2cc(-c3ccc(C)c(F)c3)on2)c([N+](=O)[O-])c1	nt	nt	nt	nt	5.3%	nt
CN1C[C@@H]2C(c3ccccc3)C3(c4ccc(C#N)cc4)CC2(C3)[C@H]1c1ccccc1 (stereo partly specified)	-1.2%	0.2%	-5.6%	-3.8%	0.3%	-6.7%
CC1(C)C[C@@H]2C[C@@](C)(CN2C(=O)c2cc(COc3cccc(C(F)(F)F)c3)on2)C1	nt	-3.7%	0.9%	-4.4%	3.5%	nt
Cc1ccc(NC(=S)NCc2ccccn2)cc1	-3.0%	0.2%	23.5%	1.0%	-6.4%	11.3%
O=C(Nc1nnc(-c2ccc(F)cc2)o1)c1ccco1	nt	8.6%	0.1%	4.3%	16.9µM*	nt
CCCc1cc(C(=O)Nc2ccc(OC)cc2[N+](=O)[O-])cs1	nt	21.6%	22.8%	12.0%	12µM*	nt
Cc1cc(Cl)ccc1OCC(=O)Nc1nc(N)nc(N)n1	-1.6%[7.66 µM]	nt	nt	nt	nt	-6.5%[9.22 µM]
COc1cccc(C2=NOC(C(=O)N3CCN(Cc4ccccc4)CC3)C2)c1OC (stereo unspecified)	-3.9%	-4.2%	-5.4%	-6.6%	1.6%	-16.3%
COc1ccc(NC(=S)NN2C(C)CCCC2C)cc1 (stereo unspecified)	nt	-1.7%	-3.6%	1.2%	5.5%	nt
O=[N+]([O-])c1ccc2ncnc(Nc3ccc4c(c3)OCCO4)c2c1	-1.0%	14.2%	0.3%	-9.1%	-0.2%	-0.6%
N#C/C(=C/c1ccc(O)c([N+](=O)[O-])c1)C(=O)Nc1ccccc1	nt	-30.5%	-6.7%	-4.7%	13.5µM*	nt
CCN(CC(=O)Nc1ccc(NC(C)=O)cc1)CC(=O)Nc1ccccc1C(=O)c1ccccc1	-1.4%	-1.5%	-1.2%	-0.5%	7.0%	10.6%
COc1cc(/C=C2\Oc3cc(O)ccc3C2=O)ccc1O	nt	3.16µM*	3.98µM*	23.1µM*	8.49µM*	nt
COc1c(C(=O)Nc2ccc(Cc3ccncc3)cc2)ccc2ccccc12	2.3%	3.9%	-4.5%	-0.1%	19µM*	-53.6%
O=C(CSc1oc(-c2ccco2)nc1S(=O)(=O)c1ccc(Cl)cc1)c1ccc(Cl)cc1	nt	nt	nt	nt	-4.7%	-0.3%
CC(=O)c1cc(NC(=O)c2ccc(C)cc2)c(=O)oc1C	?	-1.6%	-1.6%	?	16.9µM*	nt
COC(=O)c1ccccc1NC(=O)c1ccc(COc2ccc3c(c2)CCC3)cc1	1.2%	15.2%	9.3%	3.9%	?	-2.3%
O=[N+]([O-])c1ccc2nc(-c3ccccc3)oc2c1	-24.0%	2.82µM*	3.16µM*	?	9.53µM*	11.2µM*
CCc1ccc2c(c1)C1(NN=C(c3ccc(C)cc3)S1)C(=O)N2 (stereo unspecified)	-2.9%	-2.1%	-1.6%	?	26.9µM*	-45.1%
O=S(=O)(Nc1cccc(-c2ccc(N3CCCCCC3)nn2)c1)c1ccccc1Cl	nt	18.8%	29.4%	3.7%	8.49µM*	nt
